In all, about 320,000 compounds went through this assay and about 2,100 (0.66%) were called active. Not shown: some 53% with an inconclusive outcome. Calls follow the shape of the dose curve; as a rule, active = well fitted inhibition curve with a large enough effect in the signal ratio, with a control signal flat (not every such curve was filed as active); inconclusive = small, poorly fitted or top-dose-only effect, or effect the other way, or a change in a side signal; inactive = flat fitted curve, though single readings scatter; the % refers to the signal ratio. What follows is part of a selection rich in actives, with near analogues and random picks from the rest.
Potency is read from the fitted curve at half-maximal effect.

The assay is described as follows: qHTS Assay for Lipid Storage Modulators in Drosophila S3 Cells.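 As to cell number change: cells counted by Cell Tracker Red CMTPX staining in the red channel.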 As to lipid storage change, negative = inhibition: % is scaled to controls: 0 for no effect and ±100 for the full control effect. The note with it: BODIPY lipid droplet fluorescence, 18-24 h, cells fed with added oleic acid; cell number change: measured here: cell count max response; series mostly up to 46.1 µM; lipid storage change, negative = inhibition: at the top concentration. The method, boiled down:
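Laser-scanning cytometry quantifies lipid droplet accumulation (500–530 nm total intensity; droplet/cell object ratio) in oleic acid-fed (400 uM added) Drosophila S3 cells treated with a concentration series. 20 uM Triacsin C defined 100% inhibition.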
In general terms: Quantitative high-throughput screening tests each substance at several concentrations.
Regarding `CCCc1ccc2oc(C(=O)N3CCC(O)CC3)c(C)c2c1`, the “lipid storage change, negative = inhibition” value was -13.7% (inactive) and the cell number change was 4.78%.
Take `CC(C)n1cnnc1SCC(=O)Nc1cccc(S(=O)(=O)N(C)c2ccccc2)c1`: the “lipid storage change, negative = inhibition” value is -18.9% (inactive) and the cell number change was -11.3%.
Consider `O=c1c(Cc2c(F)cccc2Cl)c(O)ccn1CCc1ccccn1`, for which the Potency was 14.1 µM (active) and the cell number change is -22%.
The corresponding values for `C/C(=N\NC(=O)c1ccc(C)cc1)c1c(C)[nH]n(-c2ccccc2)c1=O` are 9.2 µM (active) and -9.89%.
On to `Cc1cc(OCCCC(=O)Nc2cccc(-n3cnnn3)c2)ccc1Cl`, for which the Potency is 3.26 µM (active) and the cell number change is 3.23%.
Consider `COC(=O)CCC(=O)NN1C(=O)c2ccccc2C1=O`, for which the molecule was called inactive and the cell number change was 9.79%.
With `CCc1ccc(C(=O)c2oc3nc(C)cc(C)c3c2N)cc1`, the Potency is 25.9 µM (active) and the cell number change is -19.5%.
The matching figures for `O=c1c(Cl)c(Cl)cnn1Cc1ccccc1Cl`: 14.6 µM (active) and -22.7%.
`CC(=O)Nc1cccc(Oc2ccc3c(c2)C(=O)NC3=O)c1`: the molecule was called inactive and the cell number change came to -4.38%.
For `O=C(COc1cccc(-n2cnnn2)c1)Nc1ccccc1`, the “lipid storage change, negative = inhibition” value is -13.1% (inactive) and the cell number change is -12.3%.
As for `Nc1c(C(=O)NC2CCCCC2)nsc1C(=O)OCC(=O)NC1CCCCC1`, the “lipid storage change, negative = inhibition” value is 22.9% (inactive) and the cell number change is -16.5%.
Regarding `CCOC(=O)C1CCN(C(=O)c2ccc(N(C)S(=O)(=O)c3ccc(OC)cc3)cc2)CC1`, the “lipid storage change, negative = inhibition” value is -25.7% (inactive) and the cell number change was -4.35%.
Turning to `CN(C)c1ccc(/C=C/C(=O)c2ccccc2O)cc1`, the “lipid storage change, negative = inhibition” value was -9.67% (inactive).
`O=c1cc(-c2ccc3c(c2)OCCO3)oc2ccc(Cl)cc12`: the “lipid storage change, negative = inhibition” value is 5.34% (inactive) and the cell number change worked out at 12.3%.
Consider `COc1ccc(CN2CCN(Cc3cc4ccccc4o3)CC2CCO)c(F)c1` (stereo not drawn), for which the “lipid storage change, negative = inhibition” value is 24.4% (inactive) and the cell number change was determined as 5.21%.
The corresponding values for `COc1cccc(Oc2cc(Cl)nc(N)n2)c1` are 0.532% (inactive) and -10.3%.
The corresponding values for `CCCCCCCCCCOC(=O)c1csc2nnsc12` are 2.92% (inactive) and 6.22%.
`CCOC(=O)CSC1=NC(=O)/C(=C/c2ccc(Br)cc2)S1`: the “lipid storage change, negative = inhibition” value is 7.04% (inactive) and the cell number change is 1.95%.
As for `COc1ccccc1CN1CCN(C(CC(C)C)c2nnnn2Cc2cccs2)CC1` (stereo not drawn), the molecule was called inactive.
As for `O=C(/C=C/c1cccs1)c1cc(Cl)ccc1O`, the “lipid storage change, negative = inhibition” value is 10.1% (inactive) and the cell number change was 3.94%.
In the case of `C=CCn1c(O)c(C=Nc2ccc(Cc3ccncc3)cc2)c(=O)[nH]c1=S`, the molecule was classed as inactive and the cell number change is 1.96%.
Regarding `c1ccc(CNc2ncnc3sccc23)cc1`, the Potency was 16.4 µM (active) and the cell number change came to -15.5%.
The corresponding values for `CCN(CC)C(=O)CSc1nc(-c2cccs2)cc(-c2cccs2)c1C#N` are 14.6 µM (active) and -14%.
In the case of `CC(Oc1ccc2c(-c3ccccc3)cc(=O)oc2c1)C(=O)NCC1CCC(C(=O)O)CC1` (stereo not drawn), the “lipid storage change, negative = inhibition” value was -7.92% (inactive).
Regarding `Cc1cccc(N(CC(=O)NC2CC3CCC2C3)S(=O)(=O)c2ccccc2)c1` (stereo not drawn), the Potency is 20.6 µM (active) and the cell number change was -12.9%.
With `CC(=O)NCCc1ccc(S(=O)(=O)N2CCOCC2)cc1`, the Potency is 18.4 µM (active) and the cell number change came to -15.6%.
As for `O=C(NC1CCCCC1)c1ccc2c(c1)OCO2`, the “lipid storage change, negative = inhibition” value was 3.69% (inactive) and the cell number change turned out to be 1.32%.
On to `CSc1cccc(NC(=O)C2CC(=O)N(Cc3ccccc3)C2)c1` (stereo not drawn), for which the “lipid storage change, negative = inhibition” value is 6.25% (inactive) and the cell number change is 8.1%.
The corresponding values for `CCOC(=O)c1c(C)[nH]c(C(=O)COC(=O)c2oc3ccc(OC)cc3c2C)c1C` are 6.95% (inactive) and -6.84%.
For `Cc1cccn2c(=O)c3cc(C(=O)NCCCN4CCOCC4)n(C)c3nc12`, the “lipid storage change, negative = inhibition” value was 21.1% (inactive).
Take `CN(C)c1ccc(/C=C/C(=O)c2cc(Cl)ccc2O)cc1`: the Potency was 4.11 µM (active) and the cell number change is -22.6%.
Regarding `Cc1ccc(C)c(N2CCN(C(=O)c3ccccc3Br)CC2)c1`, the “lipid storage change, negative = inhibition” value is 20.8% (inactive) and the cell number change was 10.9%.
With `Cc1ccc(NC(=O)COC(=O)c2ccc(C)c(S(=O)(=O)N3CCOCC3)c2)cc1`, the “lipid storage change, negative = inhibition” value is 1.82% (inactive) and the cell number change worked out at 6.4%.
The matching figures for `CCOc1nc(-c2ccccc2)ccc1-c1noc(-c2ccco2)n1`: 4.86% (inactive) and -9.76%.
The matching figures for `CCNC(=O)n1nccc1C(C)Oc1ccccc1` (stereo not drawn): 7.19% (inactive) and 17.8%.
The corresponding values for `C/C(=N\NC(=O)c1c([N+](=O)[O-])c(C)nn1C)c1ccc(NC(=O)C2CCCC2)cc1` are -5.01% (inactive) and 5.28%.
As for `C/C(=N\NC(=O)c1ccc(-c2ccccc2)cc1)C1C(=O)c2ccccc2C1=O`, the “lipid storage change, negative = inhibition” value was -10.9% (inactive) and the cell number change is 2.31%.
The corresponding values for `CCCCn1nnc(NC(=O)c2sc3cc(Cl)ccc3c2Cl)n1` are 14.6% (inactive) and -11.4%.
On to `CCOC(=O)NCc1ccc2[nH]c(C)cc2c1`, for which the “lipid storage change, negative = inhibition” value was -10.1% (inactive) and the cell number change is 16.1%.
Regarding `CCOc1ccc2nc(N3C(=O)/C(=C/c4ccc(Cl)cc4)NC3=S)sc2c1`, the “lipid storage change, negative = inhibition” value is -9.5% (inactive) and the cell number change was 13.8%.
Turning to `CC(=O)N1CCc2cc(Br)cc(S(=O)(=O)N3CCCCCC3)c21`, the molecule was called inactive and the cell number change is -5.11%.
`COc1ccc(CNC(=O)CN(C)S(=O)(=O)c2ccc(Cl)cc2)cc1`: the “lipid storage change, negative = inhibition” value is -32.9% (inactive) and the cell number change is -9.55%.
Consider `COc1ccc(Cl)cc1C(=O)Nc1ccccc1N1CCCCC1`, for which the “lipid storage change, negative = inhibition” value is 24.2% (inactive) and the cell number change is 5.02%.
Take `Cc1ccc(-c2ccc3nnc(SCC(=O)NCC4CCCO4)n3n2)cc1` (stereo not drawn): the “lipid storage change, negative = inhibition” value is -0.391% (inactive) and the cell number change was 7.62%.
For the molecule `COc1ccccc1CNC(=O)Cn1cccc1C(=O)c1ccccc1C`, the outcome was inactive and the cell number change was determined as -15.2%.
As for `O=C(Cn1cnc([N+](=O)[O-])n1)NCCO`, the “lipid storage change, negative = inhibition” value was -0.893% (inactive) and the cell number change was 0.588%.
The corresponding values for `Cc1ccc(C(NC(=O)N2CC(C)OC(C)C2)C(Cl)Cl)cc1F` (stereo not drawn) are -10.8% (inactive) and -1.54%.
`COc1ccc(CCNC(=O)CSc2ccc(-c3ccccc3)nn2)cc1`: the outcome was inactive and the cell number change was 2.87%.
As for `COc1ccc(F)cc1S(=O)(=O)NC1CCCCCC1`, the molecule was classed as inactive.
